Source: ChEMBL document CHEMBL3988442, “University of Dundee, Small-Polar-MMV Screening Library” (2021)

Each compound was assayed against T1, Tyrosyl-tRNA synthetase, putative (Trypanosoma cruzi (strain CL Brener)) (UniProt Q4DSP6) (assay: Trypanosoma cruzi tyrosyl tRNA synthetase (TcYRS) _High Tyrosine SOP). Conditions: 30 µM.
T1 sequence (whole entry): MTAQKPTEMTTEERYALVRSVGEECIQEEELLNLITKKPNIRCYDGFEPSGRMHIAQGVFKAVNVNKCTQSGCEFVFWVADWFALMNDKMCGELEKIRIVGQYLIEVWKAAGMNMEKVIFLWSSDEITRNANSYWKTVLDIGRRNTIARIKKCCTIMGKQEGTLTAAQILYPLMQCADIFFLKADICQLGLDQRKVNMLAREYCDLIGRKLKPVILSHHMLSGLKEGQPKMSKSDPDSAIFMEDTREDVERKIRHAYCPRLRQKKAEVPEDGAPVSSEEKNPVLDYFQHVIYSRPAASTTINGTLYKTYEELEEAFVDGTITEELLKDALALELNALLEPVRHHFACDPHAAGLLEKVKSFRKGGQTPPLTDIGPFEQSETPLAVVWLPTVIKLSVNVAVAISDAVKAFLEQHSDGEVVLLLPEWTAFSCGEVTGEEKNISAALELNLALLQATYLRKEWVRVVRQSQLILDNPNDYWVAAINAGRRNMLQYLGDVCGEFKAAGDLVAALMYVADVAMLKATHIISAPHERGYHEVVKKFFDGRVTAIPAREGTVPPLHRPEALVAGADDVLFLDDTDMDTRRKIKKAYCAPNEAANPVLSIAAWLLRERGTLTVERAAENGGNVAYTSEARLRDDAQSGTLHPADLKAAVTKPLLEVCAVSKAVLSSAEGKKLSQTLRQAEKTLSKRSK
Format: functional
Design: scale not given: in the data most compounds retested in dose-response had high values

SMILES	Percent Effect [%]
CN(C)c1cc2c(nn1)CCN(C(=O)C1CCc3ccccc31)C2 (stereo not given)	-5.42
Cc1nnc2n1CCN(C(=O)c1cn(-c3ccccc3Cl)nn1)C2	7.29
Cc1cccnc1NC(=O)NC(C)Cn1cccn1 (stereo not given)	3.88
O=C(NCCNC(=O)N1CCC(c2ccccc2)C1)C1CC1 (stereo not given)	2.65
COc1ccnc(N2CCN(C(=O)Cc3ccc(C#N)cc3)CC2)n1	7.62
CN(C(=O)NCCCN1CCCC1)C1CCN(c2ccccc2)C1=O (stereo not given)	4.41
Fc1ccc(CNCC2OCCc3cn(CC4CC4)nc32)cc1 (stereo not given)	3.24
CC1CCCCN1CCNC(=O)c1ccn(-c2ccc(F)cc2)n1 (stereo not given)	-26.1
Cc1ccc(NC(=O)N2CCOC(C)C2)cc1Cl (stereo not given)	7.29
Cc1ccc(CN(Cc2ccccn2)C2CC(C)(C)NC(C)(C)C2)s1	4.3
CN(C)c1ncccc1CNC(=O)N1CCCC1CN1CCCCC1 (stereo not given)	7.77
Cc1nn(CCO)c(C)c1CNC1CCc2c(Cl)cccc21 (stereo not given)	1.64
CCc1nc(C(=O)N2CCN(C)CC2C)nn1-c1ccccc1Cl (stereo not given)	5.42
O=C(Cc1ccsc1)N1CCCC(c2n[nH]c3nccnc23)C1 (stereo not given)	2.15
CN(C)CC(=O)N1CCCC2(CCC(=O)N(CCc3c[nH]cn3)C2)C1 (stereo not given)	9.68
CCc1n[nH]c(C2CN(C(=O)c3csnn3)CCO2)n1 (stereo not given)	2.86
COc1cccc(CCNC(=O)CN2CCN(C)CC2C)c1 (stereo not given)	4.95
Oc1ccc(N2CCN(Cc3cc4c(cc3Br)OCCO4)CC2)cc1	9.47
CC(C)OCCN(Cc1cccc(O)c1)C1CCC(O)CC1 (stereo not given)	0
O=C(CCN1CCCC1C1CCCCC1)N1CCc2sccc2C1 (stereo not given)	14.3
